Data reported in PubChem BioAssay (NCATS).
Inconclusive results are not listed. Activity calls are given as the source filed them. The call rests on the fitted dose curve; in most records, active means well fitted curve in the direction sought with a large enough effect; inconclusive means small, poorly fitted or top-dose-only effect, or another doubt; inactive means no such curve, though single readings can be large; an effect the other way counts as inactive or inconclusive. Where a SMILES comes first, the peptide text is derived from it. [ ]: non-standard residue; d: D form. ξ: configuration not given here. ξTyr(βOH) = NC(C(=O)O)C(O)c1ccc(O)cc1

Tests used:
HACAT = assay: qHTS assay to identify novel small-molecules to repurpose for Merkel cell carcinoma treatment (AID 1296009); settings: MCC and control cell lines, CellTiter-Glo viability, 72 h; at 44.8 µM (top of the series) unless noted; further: nearly all actives have a fitted effect of over 60% in size
Method in brief: (§1)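 Dose-response viability screen; 72 hr exposure at 37 degree celsius; CellTiter-Glo added, 10 min room temperature, luminescence read; RLUs scaled between no-cell and DMSO wells.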

NIH3T3 = assay: as above; settings: MCC and control cell lines, CellTiter-Glo viability, 72 h; at 44.8 µM (top of the series) unless noted
Method in brief: as §1

C33A = assay: Primary qHTS to identify gynecologic anti-cancer compounds using libraries of approved drugs and bioactive compounds (AID 1345084); settings: Gynecologic cancer cell panel viability, ATPlite luminescence, 48 h; series mostly up to 57.5 µM; further: nearly all actives have a fitted effect of over 55% in size; further: potency means the concentration at half of the fitted maximal effect; on activity change, negative = cytotoxicity: on the % scale 0 is the no-effect control and ±100 the full control effect
Method in brief: (§2)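 Cells, 1,000 per well, plated 16 h, then exposed 48 h at 37 C to compounds. Viability by ATPlite luminescence after 15 min at room temperature.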

CAOV3 = assay: as above; settings: Gynecologic cancer cell panel viability, ATPlite luminescence, 48 h; series mostly up to 57.5 µM
Method in brief: as §2

CASKI = assay: as above; settings: Gynecologic cancer cell panel viability, ATPlite luminescence, 48 h; series mostly up to 57.5 µM
Method in brief: as §2

Es-2 = assay: as above; settings: Gynecologic cancer cell panel viability, ATPlite luminescence, 48 h; series mostly up to 57.5 µM
Method in brief: as §2

HeLa = assay: as above; settings: Gynecologic cancer cell panel viability, ATPlite luminescence, 48 h; series mostly up to 57.5 µM
Method in brief: as §2

Hek293T = assay: as above; settings: Gynecologic cancer cell panel viability, ATPlite luminescence, 48 h, control line for the selectivity index; series mostly up to 57.5 µM
Method in brief: as §2

JEG-3 = assay: as above; settings: Gynecologic cancer cell panel viability, ATPlite luminescence, 48 h; series mostly up to 57.5 µM
Method in brief: as §2

CC(=O)c1ccc(O[C@@H]2OC[C@@H](O)[C@H](O)[C@H]2O[C@]2(CO)O[C@H](CO)[C@@H](O)[C@@H]2O)c(O)c1
inactive: outcome (HACAT) inactive [at 17.4 µM] | outcome (NIH3T3) inactive [at 17.4 µM] | Potency (C33A) | Potency (CAOV3) | outcome (CASKI) | Potency (Es-2) | Potency (HeLa) | Potency (Hek293T) | Potency (JEG-3)

CC(C)=CCC[C@](C)(O[C@@H]1O[C@H](CO[C@@H]2OC[C@H](O)[C@H](O)[C@H]2O)[C@@H](O)[C@H](O)[C@H]1O)[C@H]1CC[C@]2(C)[C@@H]1[C@H](O)C[C@@H]1[C@@]3(C)CC[C@H](O[C@@H]4O[C@H](CO)[C@@H](O)[C@H](O)[C@H]4O[C@@H]4O[C@H](CO)[C@@H](O)[C@H](O)[C@H]4O)C(C)(C)[C@@H]3CC[C@]12C
inactive: outcome (HACAT) inactive [at 17.4 µM] | outcome (NIH3T3) inactive [at 17.4 µM] | Potency (C33A) | Potency (CAOV3) | outcome (CASKI) | Potency (Es-2) | Potency (HeLa) | Potency (Hek293T) | Potency (JEG-3)

NC[C@@H]1O[C@@H](O[C@@H]2[C@@H](O[C@@H]3O[C@H](CO)[C@@H](O)[C@H]3O)[C@H](O)[C@@H](N)C[C@H]2N)[C@@H](N)[C@H](O)[C@H]1O
inactive: outcome (HACAT) inactive [at 9.27 µM] | outcome (NIH3T3) inactive [at 9.27 µM] | activity change, negative = cytotoxicity (C33A) 8.18% [at 11.6 µM] | activity change, negative = cytotoxicity (CAOV3) 0.692% [at 11.6 µM] | activity change, negative = cytotoxicity (CASKI) 0.509% [at 11.6 µM] | activity change, negative = cytotoxicity (Es-2) 6.5% [at 11.6 µM] | activity change, negative = cytotoxicity (HeLa) 15.1% [at 11.6 µM] | activity change, negative = cytotoxicity (Hek293T) 17.2% [at 11.6 µM] | activity change, negative = cytotoxicity (JEG-3) 7.01% [at 11.6 µM]

COC(=O)C1=COC(O[C@@H]2O[C@H](CO)[C@@H](O)[C@H](O)[C@H]2O)/C(=C\COC(=O)/C=C/c2ccccc2)C1CC(=O)OCCc1ccc(O)cc1 (stereo partly drawn)
inactive: outcome (HACAT) inactive [at 17.4 µM] | outcome (NIH3T3) inactive [at 17.4 µM] | Potency (C33A) | Potency (CAOV3) | outcome (CASKI) | Potency (Es-2) | Potency (HeLa) | Potency (Hek293T) | Potency (JEG-3)

C[C@@H]1O[C@@H](O[C@@H]2[C@@H](O)[C@H](O[C@@H]3[C@@H](O)[C@@H](O)[C@H](O[C@H]4[C@H](OC(=O)[C@]56CCC(C)(C)C[C@H]5C5=CCC7[C@@]8(C)C[C@H](O)[C@H](O[C@@H]9O[C@H](C(=O)O)[C@@H](O)[C@H](O)[C@H]9O)[C@@](C)(CO)C8[C@H](O)C[C@@]7(C)[C@]5(C)C[C@H]6O)O[C@@H](CO)[C@@H]4O)O[C@H]3C)OC[C@H]2O)[C@H](O)[C@H](O)[C@H]1O (stereo partly drawn)
inactive: outcome (HACAT) inactive [at 9.27 µM] | outcome (NIH3T3) inactive [at 9.27 µM] | activity change, negative = cytotoxicity (C33A) 7.96% [at 6.55 µM] | activity change, negative = cytotoxicity (CAOV3) -1.08% [at 6.55 µM] | activity change, negative = cytotoxicity (CASKI) 4.5% [at 6.55 µM] | activity change, negative = cytotoxicity (Es-2) 7.92% [at 6.55 µM] | activity change, negative = cytotoxicity (HeLa) 5.7% [at 6.55 µM] | activity change, negative = cytotoxicity (Hek293T) 11.5% [at 6.55 µM] | activity change, negative = cytotoxicity (JEG-3) 3.64% [at 6.55 µM]

C/C=C(\C)C(=O)OC1CC2C(CC=C3CC(OC4CC(OC)C(OC5CC(OC)C(OC6CC(OC)C(OC7CC(OC)C(OC8CC(OC)C(OC9OC(CO)C(O)C(O)C9O)C(C)O8)C(C)O7)C(C)O6)C(C)O5)C(C)O4)CCC32C)C2(O)CCC(C(C)=O)C12C (stereo not drawn)
inactive: outcome (HACAT) inactive [at 9.27 µM] | outcome (NIH3T3) inactive [at 9.27 µM] | activity change, negative = cytotoxicity (C33A) 4.48% [at 6.55 µM] | activity change, negative = cytotoxicity (CAOV3) -9.87% [at 6.55 µM] | activity change, negative = cytotoxicity (CASKI) -6.32% [at 6.55 µM] | activity change, negative = cytotoxicity (Es-2) 2.25% [at 6.55 µM] | activity change, negative = cytotoxicity (HeLa) 6.7% [at 6.55 µM] | activity change, negative = cytotoxicity (Hek293T) -0.353% [at 6.55 µM] | activity change, negative = cytotoxicity (JEG-3) 3.01% [at 6.55 µM]

C/C1=C\CC[C@]2(C)O[C@H]2C(=O)c2c(C)coc2C1
active: Potency (C33A) 7.94 µM | Potency (CAOV3) 15.8 µM | Potency (Es-2) 11.2 µM | Potency (HeLa) 7.94 µM | Potency (Hek293T) 10 µM
inactive: outcome (HACAT) | outcome (NIH3T3) | outcome (CASKI)

CC(=O)N[C@H](Cc1c[nH]c2ccccc12)C(=O)OCc1cc(C(F)(F)F)cc(C(F)(F)F)c1
inactive: outcome (HACAT) | outcome (NIH3T3) | Potency (C33A) | Potency (CAOV3) | outcome (CASKI) | Potency (Es-2) | Potency (HeLa) | Potency (Hek293T) | Potency (JEG-3)

CC1(C)CCC2(C(=O)O)CCC3(C)C(=CCC4C5(C)CCC(O)C(C)(CO)C5C(O)CC43C)C2C1 (stereo not drawn)
inactive: outcome (HACAT) inactive [at 17.4 µM] | outcome (NIH3T3) inactive [at 17.4 µM] | Potency (C33A) | Potency (CAOV3) | outcome (CASKI) | Potency (Es-2) | Potency (HeLa) | Potency (Hek293T) | Potency (JEG-3)

CC1(C)C2CC[C@@]34CC(CC[C@H]3[C@]2(C)CC[C@@H]1O[C@@H]1O[C@H](CO)[C@@H](O)[C@H](O)[C@H]1O)[C@](C)(O)C4 (stereo partly drawn)
inactive: outcome (HACAT) inactive [at 17.4 µM] | outcome (NIH3T3) inactive [at 17.4 µM] | Potency (C33A) | Potency (CAOV3) | outcome (CASKI) | Potency (Es-2) | Potency (HeLa) | Potency (Hek293T) | Potency (JEG-3)

CCN(CCN(C)C)C(=O)CNCc1cc(C(N)=O)ccn1
inactive: outcome (HACAT) | outcome (NIH3T3) | Potency (C33A) | Potency (CAOV3) | outcome (CASKI) | Potency (Es-2) | Potency (HeLa) | Potency (Hek293T) | Potency (JEG-3)

CC(=O)OCC1=CCC2C(C)(C)CCCC2(C)C12CCC(C)(CC(=O)O)O2 (stereo not drawn)
inactive: outcome (HACAT) | outcome (NIH3T3) | Potency (C33A) | Potency (CAOV3) | outcome (CASKI) | Potency (Es-2) | Potency (HeLa) | Potency (Hek293T)

CC(C)c1cc2c(c(O)c1O)[C@@]13CCCC(C)(C)C1[C@@H](O)[C@@H]2OC3=O (stereo partly drawn)
inactive: outcome (HACAT) | outcome (NIH3T3) | Potency (C33A) | Potency (CAOV3) | outcome (CASKI) | Potency (Es-2) | Potency (HeLa) | Potency (Hek293T) | Potency (JEG-3)

COc1ccc(N2CCN(CCCNC(=O)Cn3c(=O)c4cccn4c4c(C)ccnc43)CC2)cc1
inactive: outcome (HACAT) | outcome (NIH3T3) | Potency (C33A) | Potency (CAOV3) | outcome (CASKI) | Potency (Es-2) | Potency (HeLa) | Potency (Hek293T) | Potency (JEG-3)

CC(C)C1NC(=O)CNC(=O)C2CCCN2C(=O)C(Cc2c[nH]c3ccccc23)NC(=O)CNC(=O)C(C(O)c2ccc(O)cc2)NC(=O)CNC1=O (stereo not drawn) (cyclo(G[ξTyr(βOH)]GWPGV); configuration not given here)
inactive: outcome (HACAT) inactive [at 17.4 µM] | outcome (NIH3T3) inactive [at 17.4 µM] | Potency (C33A) | Potency (CAOV3) | outcome (CASKI) | Potency (Es-2) | Potency (HeLa) | Potency (Hek293T) | Potency (JEG-3)
